# In ChEMBL document CHEMBL4888484, “Replenishing the malaria drug discovery pipeline: Screening and hit evaluation of the MMV Hit Generation Library 1 (HGL1) against asexual blood stage Plasmodium falciparum ,using a nano luciferase reporter read-out” (2022):
# The campaign covered roughly 4,800 compounds. About 410 (8.5%) showed an effect of 50% or more. What follows is part of a selection rich in strong results, with near analogues and random picks from the rest.
# System: Plasmodium falciparum
# Assay: Confirmatory screen in NF54 pLDH assay, in single point, at 2uM, 72h
# Assay type: functional, Erythrocyte
# Details: timepoint 72 hour
row,Compound,% Inhibition
1,Cc1ncsc1C(=O)N1CCC2(CCCCC2)C1,-22%
2,Cc1ccc2nc(-c3cccc(NC(=O)c4ccc5c(c4)OCO5)c3)oc2c1,-7%
3,CCc1nc2cc(N3CCC(C(=O)Nc4ccc5c(c4)OCO5)CC3)cnc2nc1CC,8%
4,Cc1cc(N2C[C@H]3CC[C@@H](C2)[C@H]3N(C)C)nc(Nc2cccc(O)c2)n1,86%
5,C[C@@H](C(=O)NCCN1CCCCC1)N1C(=O)COc2ccc(C(=O)COc3ccccc3Cl)cc21,-20%
6,N#Cc1c(N2CCCCC2)ncc2c(=O)c3ccccc3[nH]c12,8%
7,COc1cc([C@H]2CC(=O)Nc3c2cnn3C)ccc1OCc1ccccc1,-8%
8,CCc1ccccc1Nc1nc(C)c(C(=O)NCc2cccnc2)s1,-22%
9,O=C1C2C3C=CC(C3=C3CCCCC3)C2C(=O)N1c1cccc(Cl)c1 (configuration not stated),15%
10,CC[C@H]1C[C@@H]1CNC(=O)c1cccc(NC(=O)c2ccco2)c1,-2%
11,CC(NS(C)(=O)=O)C(=O)N1CCC(F)(c2cc(F)cc(F)c2)C1 (configuration not stated),12%
12,COc1ccc(-c2c[n+](-c3ccc(Cl)cc3)c3n2CCCCC3)cc1,57%
13,COc1ccc(C2C(C(=O)O)c3ccccc3C(=O)N2C2CCCCC2)cc1 (configuration not stated),-13%
14,O=C(CCNC(=O)C1CC1c1c(F)cccc1Cl)NC1CCS(=O)(=O)C1 (configuration not stated),-19%
15,C[C@H](c1ccccc1)N1C(=O)[C@@H]2CN(C(=O)CC(C)(C)C)CCN2C1=O,-13%
16,O=S(=O)(Nc1nncs1)c1cccs1,-10%
17,CC1CCN(c2nc3c(c(Oc4cccc(F)c4)n2)CN(Cc2ccccn2)CC3)CC1,21%
18,COCCCNC(=O)C1CCN(c2c(C)n(-c3ccccc3)c(=O)n(CC(C)C)c2=O)CC1,5%
19,CC1CC(c2ccccc2)CCN1C(=O)c1cc(C2CC2)on1 (configuration not stated),6%
20,COc1ccc(CCNc2nc(-c3ccc(OC)cc3F)c3c(N)n(-c4ccc(Cl)cc4)nc3n2)cc1,40%
21,COc1ccc(C2=NC3(CCN(Cc4ccccc4)CC3)N[C@H](c3cc(Cl)ccc3O)C2)cc1,9%
22,Cc1nnc(NC(c2cnc3ccccc3c2)[C@H]2C[C@@H](O)C2)s1 (some centres not stated),12%
23,CS(=O)(=O)N1CC[C@H](CC(=O)N2CCN(c3ccc(F)cc3)CC2)C1,-21%
24,CCOc1ccc(-[n+]2cc(-c3ccccc3)n3c2CCC3)cc1,70%
25,Cc1ccc(NC(=O)CC(=O)O)c(C)c1,-5%
26,O=C(c1ccccc1)C1C(c2ccccc2)N1C(=O)c1ccc(Cl)cc1Cl (configuration not stated),6%

row,Compound,% Inhibition
1,O=C(Nc1ccc(Cn2ccnc2)cc1)c1cc2ccccc2cc1OC(F)F,-12%
2,COCc1cc(F)ccc1NC(=O)NC1CCN(c2cc(C)nc(C)n2)CC1,5%
3,Cc1cc(C(=O)NCCCS(N)(=O)=O)c(Cl)cc1F,-7%
4,Cc1cc(-c2nc(C3(c4ccncc4)CCC3)no2)ccn1,4%
5,CN1CCC(Nc2ncnc3c2cnn3C)C1c1ccc(Cl)cc1 (configuration not stated),12%
6,CCn1c(=O)c(N2CCN(C(=O)Nc3ccc(OC)cc3OC)CC2)nc2cccnc21,-17%
7,COc1cccc(NC(=O)N2CCN(c3nc4ccccc4n(Cc4ccccc4)c3=O)CC2)c1,0%
8,C[C@H]1C(=O)N(C)C[C@@H](CNS(=O)(=O)c2ccccc2)N1Cc1cccnc1,9%
9,Cc1cccc(C(=O)Nc2c(C#N)c(-c3ccccc3)c(-c3ccccc3)n2Cc2ccccc2)c1,13%
10,CCOc1cc(CNC2CCCCC2)cc(Cl)c1OCc1ccc(C)cc1,-4%
11,CC(C)c1nc(O)cc(CN2CCCCC2)n1,4%
12,COCc1cc2nn(CC(=O)Nc3ccc(F)cc3)c(=O)n2c(-c2ccccc2)n1,-27%
13,COc1nc(N2[C@@H]3CC[C@H]2C[C@@H](OC)C3)ncc1F,52%
14,Cc1cnc(CC[C@H]2CCCN2C(=O)CCn2ccnc2)n1C,7%
15,O=C(NCc1cccc(C(F)(F)F)c1)c1csc(C(=O)NC2CCCC2)n1,-3%
16,CCN(CC)CC(O)COc1c(Br)cc(C(C)(C)c2cc(Br)c(OCC(O)CN(CC)CC)c(Br)c2)cc1Br (configuration not stated),99%
17,Clc1ccc(Cl)c(-c2ccc(CNn3cnnc3)o2)c1,11%
18,CC(C)CC[C@@H](CCNCCN(C)C)c1ccc(Cl)cc1,103%
19,NC1CC(NCCc2cccc3cccnc23)c2ccccc21 (configuration not stated),36%
20,O=C(C[C@H](NCCO)C(=O)O)c1ccc2c(c1)CCCC2,2%
21,CCc1ccsc1CN=C(N)NC1CCCCC1,-9%
22,O=C(Nc1nc2cccc(Cl)c2o1)c1cccc(F)c1,92%
23,COc1cccc(CC(=O)N2CCc3nc(N4CCC(C)CC4)nc(Oc4ccccc4OC)c3C2)c1,61%
24,c1cc(-c2nc3cc4ccccc4cc3[nH]2)nc(-c2nc3cc4ccccc4cc3[nH]2)c1,97%
25,O=C(NCCCN1CCOCC1)C1C2CCCC21 (configuration not stated),8%
26,Cc1nn(Cc2ccccc2)c2nc(C3CC3)cc(C(=O)N3CCOCC3)c12,1%

row,Compound,% Inhibition
1,O=C(CC1CCOCC1)NCc1ccccn1,-24%
2,COc1ccccc1-n1c(=O)n(C2CCCC2)c(=O)c2c1ncn2Cc1ccccc1Cl,34%
3,O=C(CN1CCN(Cc2cccc(Cl)c2)C1=O)N1CCN(c2ccccc2)CC1,4%
4,O=C(Cn1c(Cc2ccc(Cl)cc2)nc2ccccc21)Nc1ccccc1,9%
5,CC(C)C(=O)Nc1ccc(-c2cc(-c3ccc(NC(=O)C(C)C)cc3)nc(-c3ccncc3)n2)cc1,42%
6,COc1ccccc1CNCCNC(=O)c1ccncc1,9%
7,O=S(=O)(NC1CC(c2ccc(F)c(Cl)c2)C1)C1CC1 (configuration not stated),7%
8,O=C(NC1CCCC1)N1CCN(S(=O)(=O)c2cccc(F)c2)CC1,2%
9,CCc1cc(=O)[nH]c(-n2nc(C3CC3)cc2NC(=O)C2CCCCC2)n1,87%
10,COc1ccc([C@@H]2C(C#N)(C#N)C23C(=O)CC(C)(C)CC3=O)cc1,-12%
11,FC(F)(F)c1cnc(-c2csc(NC3CCCCC3)n2)c(Cl)c1,15%
12,COC(=O)[C@](Nc1ccc(Oc2ccccc2)cc1)(c1cc(C)c(O)c(C)c1)C(F)(F)F,7%
13,N#Cc1c(CN(CCn2cccn2)Cc2cn3ccccc3c2C#N)cn2ccccc12,-22%
14,Oc1ccc2ncccc2c1[C@@H](Nc1ccccn1)c1cccc(Br)c1,77%
15,O=C(CN1C[C@@H](c2ccccc2)Oc2ccccc2C1=O)Nc1ccccc1,-14%
16,Cc1nn(-c2nc3ccccc3[nH]2)c(O)c1CCC(C)C,68%
17,O=C(Cn1c(=O)n(-c2cc(F)cc(F)c2)c(=O)c2sccc21)NCc1ccc(F)cc1F,-2%
18,Cc1ccc2nc(-c3cc4ccccc4o3)cn2c1,52%
19,CC1CC(NC(=O)NC2CS(=O)(=O)c3ccccc32)C(=O)N1c1ccccc1 (configuration not stated),-1%
20,Cc1cc(C(=O)N[C@H]2CCS(=O)(=O)C2)nc(N(C)C)n1,2%
21,O=C1CCC(C(=O)N2CCC[C@H]2c2ccncc2)=NN1c1ccccc1,-11%
22,C[n+]1ccccc1/C=C/c1c[nH]c2ccccc12,81%
23,Cc1ccc(N2C[C@@H](c3nnc(NC(=O)Cc4ccc(Cl)cc4)o3)CC2=O)cc1,-18%
24,COc1ccc(C(=O)Nc2nnc([C@H]3CC(=O)N(c4ccc(C)cc4)C3)o2)cc1OC,-19%
25,CC(C)C(=O)N1CC[C@H](CC(=O)NCc2ccncc2)C1,5%
26,COCc1ncc(-c2noc(C3CC4CCC3C4)n2)c(N)n1 (configuration not stated),-14%

row,Compound,% Inhibition
1,COc1cc2c(cc1CNc1nc(N)nc3c1CCNCC3)CCC2,11%
2,CCN1c2cc(C(=O)N3CCCCC3)ccc2C(=O)N2CCCCC[C@H]21,6%
3,CCNS(=O)(=O)c1cc(C)ccc1C,8%
4,CC(C)N(C)S(=O)(=O)Nc1ccc(Br)cc1O,9%
5,O=C(NC1CC1C1CCCCC1)N1CCS(=O)(=O)CC1 (configuration not stated),-4%
6,O=C(NC(Cn1ccccc1=O)c1ccccc1)C1CCOC1 (configuration not stated),7%
7,CCc1c(C(=O)NCc2ccc(CN3CC(C)OC(C)C3)cc2)[nH]c(C)c1C(C)=O (configuration not stated),-27%
8,O=C(CN1CCC(c2ccc(F)c(F)c2)CC1)NCc1cccnc1,-8%
9,CC(=O)c1ccc(N2CCN(C(=O)c3nn[nH]c3Nc3ccc(C)c(C)c3)CC2)cc1,8%
10,Cc1cc(NC(=O)[C@@H](c2ccccc2)N2CCCCC2=O)sn1,1%
11,COc1ccccc1N(CC(=O)NCCN1CCOCC1)S(=O)(=O)c1ccc(C)cc1,7%
12,CC(C)(C)C1CC(NC(=O)C2CC=CC2)CCO1 (configuration not stated),-1%
13,Cc1ccc(CCNC(=O)c2ccc(-c3nc(CS(=O)(=O)c4ccc(C)cc4)c(C)o3)cc2)cc1,-23%
14,Cc1nn(CC2(O)CCCCC2)c(=O)c(C#N)c1C,-10%
15,Cc1cc2ncc(-n3cncn3)c(-c3ccccc3)n2n1,8%
16,CC(C)N1CCC(NC(=O)NCC2CCCCCCC2)CC1,6%
17,Cc1cccc(NC(=O)N2CCCCCC2)n1,6%
18,Cc1ccccc1C(=O)Cc1ncc[nH]1,53%
19,O=C(Nc1ccn(-c2ccccc2)n1)N1CC2CCC(O)CC2C1 (configuration not stated),-3%
20,CCC(=O)Nc1ccc(Oc2c(C)c(C(=O)O)nn2-c2ccccc2CC)c(S(=O)(=O)NCC(C)C)c1,9%
21,CC[C@@H](C(N)=O)N1CCN(Cc2nc(-c3cccs3)no2)CC1,7%
22,Cc1ccc(F)cc1S(=O)(=O)N1CC[C@]2(CCN(c3cccnc3)C2)C1,-20%
23,CCc1cccc(NC(=O)Cn2ccc3ccc(-c4nnc(C)o4)cc32)c1,89%
24,COc1ccc(-c2[nH]ncc2C(=O)NCC2CCCCC2)cc1OC,6%
